# Bioassay records: PubChem, Broad Institute
# PvdQ inh: blocks Pseudomonas aeruginosa PvdQ acylase activity; 340,000 compounds, 0.063% hits; AID 488965; purified PvdQ acylase, fluorescence plate reader; inhibition, % at 10 µM; in the data active means inhibition above about 30%, passing the limit was not always enough
# PGC1a acetyl inh: PGC1a acetylation modulation, inhibitor mode; inhibition, % at 15.6 µM; 350,000 compounds, 0.17% hits; U2OS PGC1a acetylation, AlphaScreen anti-acetyl-lysine; with virally co-expressed GCN5 acetyltransferase;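 active means every replicate shows inhibition of at least 40%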
# C2C12 statin: suppression of simvastatin myotoxicity | C2C12 myotubes + simvastatin, ATP luminescence, 48 h; scaled: DMSO 0, geranylgeraniol control 100 | rescue of ATP level, % at 7.49 µM | 330,000 compounds, 0.78% hits | AID 602340;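 active means mean ATP rescue above about 67%, or every replicate alone reaching that limit, limit read from the data, passing the limit was not always enough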;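 further: myotubes were challenged with 10 µM simvastatin during compound exposure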
# miR-122 sensor: miR-122 inhibition in Huh7 cells; Huh7 miR-122 Renilla luciferase sensor, 48 h; neutral wells = 0, positive control = 100; activation (reporter increase), % at 12.5 µM; 340,000 compounds, 0.3% hits; AID 602342;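 active means mean replicate activation score at least 90 and every replicate individually at or above 90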;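 further: higher luciferase means less miR-122 activity so hits act as miR-122 inhibitors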
# DENV2 CPE: inhibitors of DENV2 cytopathic effect; DENV2-infected cells, cytopathic effect rescue, plate reader; CPE inhibition, % at 9.99 µM; 350,000 compounds, 1.7% hits; in the data active means CPE inhibition above about 20%, passing the limit was not always enough; tested in BHK-21 cells
# Hits are given with their value; - = inactive; ? = inconclusive; . = no result given; ! = not active in a repeat; [ ] = another dose, or the depositor's remark. Compounds with a hit are over-represented: about 2.2% of the library has one in this group of screens.
SMILES,PvdQ inh,PGC1a acetyl inh,C2C12 statin,miR-122 sensor,DENV2 CPE
O=C(C1=C[C@@H](C2CC2)C[C@@H](OCc2ccc(CO)cc2)O1)N1CCOCC1,-,-,-,-,33.4!
CCOc1cccc(C2C(C(=O)c3ccco3)=C(O)C(=O)N2Cc2ccncc2)c1 (centres undefined),-,-,121.7,-,.
CCCNC(=O)[C@@H]1[C@@H](CO)[C@@H]2Cn3c(ccc(C4=CCCC4)c3=O)[C@@H]2N1C(=O)c1cnccn1,.,.,-,-,-
O=[N+]([O-])c1cc([N+](=O)[O-])c(Oc2cc(F)cc(F)c2)cc1NN1CCCCC1,-,-,-,-,25
O=S1(=O)N=CN(Cc2cccc(F)c2)c2ccccc21,-,.,.,157,.
CCN(CC)S(=O)(=O)c1ccc2oc(C(=O)NC3CCCc4ccccc43)c(C)c2c1 (centres undefined),-,-,-,.,.
COc1ccc(S(=O)(=O)Nc2ccc3c(c2)C(=O)N([C@H](C)CO)C[C@@H](C)[C@H](CN(C)C(=O)Nc2ccc(C(F)(F)F)cc2)OCCCC[C@H](C)O3)cc1,.,-,.,-,-
C[C@@H]1CCCCO[C@@H](CN(C)C(=O)Nc2ccccc2)[C@H](C)CN([C@@H](C)CO)C(=O)c2cc(NC(=O)C3CCCCC3)ccc2O1,.,-,.,-,-
COC(=O)c1ccccc1Sc1c(/C=N/OC(=O)c2ccccc2)c(C(F)(F)F)nn1C,-,-,.,-,.
CCOC(=O)N1CCN(C(=O)c2cc(-n3cnnc3)ccc2Cl)CC1,-,-,94.9,-,.
CN(C)S(=O)(=O)c1ccc(NC(=S)NC(=O)C2CCC2)cc1,-,.,-,-,-
CCCN1CCC(NC(=O)CC2C(=O)NCCN2Cc2cccc(OC)c2)CC1 (centres undefined),-,.,.,.,85
OC[C@@H]1[C@@H](c2ccc(-c3ccccc3F)cc2)[C@H]2CN(Cc3cncnc3)CCCCN12,.,-,-,-,68
COc1ccc(NC(=O)N(C)C[C@H]2OCc3cn(nn3)CCCC(=O)N([C@@H](C)CO)C[C@H]2C)c(OC)c1,.,-,-,-,.
Cc1ccc(CN(C)c2ccc(S(=O)(=O)N3CCCC3)cn2)cc1,-,-,-,-,25
Cc1cc(Cl)c(S(=O)(=O)NCc2ccccc2)cc1OCC(N)=O,-,-,-,174,.
C=C/C=C/[C@@H]1C(=C)CN2[C@H]1[C@H](Cc1ccccc1)OC(=O)C21CCCC1,.,-,.,.,-
COc1ccc(CN(C)C[C@H]2OCCCC[C@H](C)Oc3ccc(NC(=O)CCC(F)(F)F)cc3C(=O)N([C@@H](C)CO)C[C@@H]2C)cc1,.,-,-,-,44!
CCc1ccc(CN2CCN(C(=O)c3ccco3)CC2)cc1,-,-,-,-,-
C[C@H]1CN([C@@H](C)CO)C(=O)c2cc(C#Cc3ccncc3)cnc2O[C@@H]1CN(C)CC1CCCC1,.,-,?,-,-
O=C(Nc1ccc2c(c1)OCCO2)c1cccc2nc3ccccc3nc12,-,-,74,-,.
O=C(C[C@H]1CC[C@@H]2[C@H](COC[C@H](O)CN2S(=O)(=O)c2ccc(F)cc2)O1)NCC1CCCCC1,.,-,-,-,-
COc1ccc(S(=O)(=O)N2CCCCC2c2cc(C(=O)Nc3ccccc3Cl)no2)cc1 (centres undefined),.,-,-,-,-
C[C@@H]1CN([C@H](C)CO)C(=O)c2cc(NC(=O)Nc3ccc(C(F)(F)F)cc3)ccc2O[C@@H](C)CCCCO[C@H]1CN(C)C(=O)NC1CCCCC1,.,-,.,-,-
CN(C)CC(=O)N1[C@@H](C#N)[C@@H](c2ccc(C#CC3CCCC3)cc2)[C@@H]1CO,.,-,-,.,39.3
SMILES,PvdQ inh,PGC1a acetyl inh,C2C12 statin,miR-122 sensor,DENV2 CPE
C[C@@H]1C=C(C(=O)N2CCN(Cc3ccc4c(c3)OCO4)CC2)O[C@H](OCCCCO)C1,-,.,-,.,21
C[C@@H]1CN([C@@H](C)CO)C(=O)c2cc(NC(=O)Nc3ccc(C(F)(F)F)cc3)ccc2O[C@@H]1CN(C)C(=O)NC1CCCCC1,.,-,-,-,101
O=C(/C=C/c1ccccc1)Nc1cccnc1Oc1ccccc1F,-,-,94.5,-,-
Cc1ccc(-n2ccnc(SCC(=O)NC3CCCC3)c2=O)cc1Cl,-,.,-,.,-
CC(=O)N(C)C[C@@H]1Oc2ncc(C#Cc3ccncc3)cc2C(=O)N([C@@H](C)CO)C[C@H]1C,.,-,-,-,-
Cc1cc(C)c2[nH]c(C(=O)Nc3ccc4c(c3)OCO4)cc2c1,-,-,.,.,24.4
COc1cc(C(=S)N2CCCC2)ccc1OCc1ccc(C)cc1,-,.,-,-,47
O=C(C[C@@H]1CC[C@@H]2[C@H](COC[C@H](O)CN2C(=O)c2ccccc2)O1)Nc1ccc(-c2ccccc2)cc1,.,-,-,-,44.3
